Bioassay records (PubChem)
This is a sample that favours compounds with a hit; in the whole collection about 3.7% have one here.
ATXN2 expr inh = Primary qHTS for Inhibitors of ATXN expression; HEK-293 ATXN2-luciferase reporter, luminescence, 24 h; Potency, µM (doses to about 57 µM), hits mostly inhibitors; 360,000 tested, 0.72% active; AID 1745845, 2022; further: nearly all actives have a fitted effect of over 55% in size
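qHTS (up to 57 uM final) was run with 24 h compound exposure of reporter cells at 37 °C. Each well was multiplexed: SteadyGlo luminescence measured ATXN2-luciferase expression after a fluorogenic Gly-Phe-AFC viability readout (25 uM final).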
GLP-1R inv ag = qHTS of GLP-1 Receptor Inverse Agonists (Inhibition Mode). Glucagon-like peptide 1 receptor (Homo sapiens), P43220. HEK293 GLP-1R CRE-luciferase, luminescence, 24 h; GLP-1R form is constitutively active. Potency, µM (highest dose often 38.3 µM), usual class: inhibitors. 410,000 tested, 1.6% active; further: nearly all actives have a fitted effect of over 55% in size
Target sequence (P43220 whole entry, looked up): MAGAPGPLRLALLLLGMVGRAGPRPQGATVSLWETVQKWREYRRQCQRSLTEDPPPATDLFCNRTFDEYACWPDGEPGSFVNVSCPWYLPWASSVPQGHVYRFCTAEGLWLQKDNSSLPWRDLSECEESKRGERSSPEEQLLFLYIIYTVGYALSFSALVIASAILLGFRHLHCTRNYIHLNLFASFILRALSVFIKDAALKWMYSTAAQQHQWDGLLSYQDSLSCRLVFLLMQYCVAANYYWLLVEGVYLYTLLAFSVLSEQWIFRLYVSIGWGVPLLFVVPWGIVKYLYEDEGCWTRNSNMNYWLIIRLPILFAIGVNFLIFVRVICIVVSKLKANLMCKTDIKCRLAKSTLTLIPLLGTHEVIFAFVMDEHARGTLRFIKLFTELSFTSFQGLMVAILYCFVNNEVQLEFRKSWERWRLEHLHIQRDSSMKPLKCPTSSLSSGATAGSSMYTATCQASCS
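Stable HEK293 clone (constitutively active GLP-1R + cAMP-response luciferase); 200 cells/uL plated, 12 h pre-culture, compound 24 hr, 37 deg C/5% CO2; detection reagent 12 min RT; luminescence.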
HepG2 tox = qHTS for Inhibitors of TGF-b: Cytotox Counterscreen. HepG2 CAGA-GFP viability, ATP luminescence, 18 h. Potency, µM (doses to about 46.1 µM), most hits filed as cytotoxic. 410,000 tested, 0.76% active
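CellTiter-Glo luminescence gave cytotoxicity after 18 hours at 37 degrees C. The cells were HepG2 CAGA-GFP in 1% FBS DMEM, stimulated with 500 pg/mL TGF-beta after compound addition. %Activity was normalised to no-cell wells (complete cell-killing) and DMSO (no toxicity), and curves were fitted and classified.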
TGFb inhibitor = qHTS for Inhibitors of TGF-b | HepG2 CAGA-GFP TGF-b/SMAD3 reporter, GFP fluorescence, 18 h; TGF-beta stimulated, 500 pg/mL final | Potency, µM (highest dose often 46.1 µM), hits mostly inhibitors | 410,000 tested, 1.2% active | AID 588855, 2011; further: nearly all actives have a fitted effect of over 65% in size
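Smad-responsive CAGA-GFP expression was quantified in HEPG2 cells exposed to compounds and 500 pg/mL final TGF-beta for 18 h at 37 degrees C; unstimulated wells defined full inhibition.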
S2 tox = Viability Counterscreen for Primary qHTS for Inhibitors of ATXN expression; S2 cells (HEK-293 line with an ATXN2-luciferase reporter) viability, CellTiter-Fluor protease fluorescence, 24 h; Potency, µM (titrated, usually from 56.7 µM), hits mostly cytotoxic; 400,000 tested, 0.49% active; AID 651635, 2014; further: nearly all actives have a fitted effect of over 40% in size
GLP1R ag = qHTS of GLP-1 Receptor Agonists | 380,000 tested, 0.007% active | AID 624172, 2012 | Glucagon-like peptide 1 receptor (Homo sapiens), P43220 | Potency, µM (top dose mostly 45.6 µM), actives largely listed as activators | HEK293 GLP-1R CRE-luciferase, luminescence, 4-6 h; cells express a hypersensitive GLP-1R form
Of the large screens only hits and unclear results are named; the others gave an inactive call; ! = repeats disagree. The call rests on the fitted dose curve; in most records, active means well fitted curve in the direction sought with a large enough effect; inconclusive means small, poorly fitted or top-dose-only effect, or another doubt; inactive means no such curve, though single readings can be large; an effect the other way counts as inactive or inconclusive.

Cn1cnc([N+](=O)[O-])c1S(=O)(=O)Oc1cccc2ccccc12	ATXN2 expr inh inconclusive, GLP-1R inv ag inconclusive, TGFb inhibitor inconclusive, S2 tox 16µM
COc1cc(OC)c(OC)cc1CN1CCCC(n2cc(C(=O)N3CCCCC3)nn2)C1 (stereo not given)	none (no result: ATXN2 expr inh, GLP-1R inv ag, HepG2 tox, TGFb inhibitor, GLP1R ag)
COc1ccccc1C1C(C(=O)Nc2ccccc2)=C(C)Nc2nc(-c3ccccc3)nn21 (stereo not given)	TGFb inhibitor inconclusive
Nc1c(C(=O)NCc2ccccc2)c2nc3ccccc3nc2n1CCCN1CCOCC1	GLP-1R inv ag inconclusive, HepG2 tox 17.8µM, TGFb inhibitor inconclusive (no result: ATXN2 expr inh, S2 tox)
CSc1oc(-c2ccc(F)cc2)nc1S(=O)(=O)c1ccc(Br)cc1	none (no result: GLP1R ag)
Cc1cc(C)cc(-n2ccnc2SCC(=O)Nc2ccc(C)c(Cl)c2)c1	GLP-1R inv ag 8.91µM, TGFb inhibitor inconclusive
CC(C)NC(=O)Nc1ccc2c(c1)C(=O)N([C@H](C)CO)C[C@H](C)[C@@H](CN(C)Cc1ccc(C(F)(F)F)cc1)OCCCC[C@H](C)O2	ATXN2 expr inh inconclusive, GLP-1R inv ag 10µM, TGFb inhibitor 16µM (no result: S2 tox)
Cc1cccc(C2=NN(c3ccc(Br)cc3)[C@@H](C(=O)N3CCOC3=O)[C@@H]2c2ccc(F)cc2)c1	GLP-1R inv ag 8.9µM
COc1ccc2nc(NC(=O)c3ccoc3C)sc2c1	ATXN2 expr inh inconclusive, HepG2 tox 7.94µM, TGFb inhibitor inconclusive, S2 tox inconclusive
O=C(c1cc(S(=O)(=O)N2CCOCC2)ccc1F)N(CCc1ccccc1)Cc1ccccc1	GLP-1R inv ag 10µM
NC(Cc1ccccc1)c1csc(NC(=O)Nc2ccccc2Oc2ccccc2)n1 (stereo not given)	ATXN2 expr inh inconclusive, GLP-1R inv ag inconclusive, TGFb inhibitor inconclusive, S2 tox inconclusive
Cc1cc(C)nc(S[C@H]2C[C@@H](C(=O)N3CCN(c4ccccc4F)CC3)N(Cc3ccccc3C(F)(F)F)C2)n1	none (no result: ATXN2 expr inh, GLP-1R inv ag, HepG2 tox, TGFb inhibitor, GLP1R ag)
C#CCN(C[C@@H]1[C@@H](OC(=O)NCc2ccc(OC)c(OC)c2)[C@@H](OC(=O)NCc2ccc(OC)c(OC)c2)Cn2c(=O)ccc(=O)n21)S(=O)(=O)c1ccc(C)cc1	ATXN2 expr inh inconclusive, TGFb inhibitor inconclusive, S2 tox 20µM
C[C@@H]1CN([C@@H](C)CO)C(=O)c2cc(NC(=O)Nc3ccc(F)cc3)ccc2O[C@@H]1CN(C)Cc1ccc(Oc2ccccc2)cc1	GLP-1R inv ag inconclusive, HepG2 tox 16µM, TGFb inhibitor inconclusive, S2 tox 25µM
COc1ccc(N2CCN(CCNC(=O)Nc3ccc(C)c(Cl)c3)CC2)cc1	GLP-1R inv ag 2.8µM (no result: ATXN2 expr inh)
O=C(Cn1cc(/C=N/NC(=O)c2ccccc2Br)c2ccccc21)Nc1ccc(F)cc1	GLP-1R inv ag inconclusive, TGFb inhibitor inconclusive
O=C(Nc1cccc(-n2cnnn2)c1)c1ccccc1Br	none
O=[N+]([O-])c1ccc2c(c1)C=C/C2=C/c1ccccc1	TGFb inhibitor inconclusive (no result: ATXN2 expr inh, GLP-1R inv ag, S2 tox, GLP1R ag)
OC(COC(c1ccccc1)c1ccccc1)CN1CCc2ccccc2C1 (stereo not given)	GLP-1R inv ag 10µM, GLP1R ag inconclusive
O=C(Cn1cc(/C=N/NC(=O)c2cccc3ccccc23)c2ccccc21)Nc1ccc(F)cc1	GLP-1R inv ag 1.6µM
Cc1ccc(-c2nc3cccnc3o2)cc1NC(=O)COc1ccc(Cl)cc1C	ATXN2 expr inh 31.6µM, S2 tox 28.2µM
O=C(NNC(=O)c1ccc(CNS(=O)(=O)c2ccc(F)c(Cl)c2)cc1)c1ccccc1	none (no result: GLP-1R inv ag, HepG2 tox, TGFb inhibitor, S2 tox, GLP1R ag)
COc1ccccc1OCC(=O)OC/C(O)=C(\C#N)c1nc2ccccc2[nH]1	GLP-1R inv ag inconclusive, S2 tox 3.2µM (no result: ATXN2 expr inh)
CCN1C(=O)/C(=C/c2nc3ccccc3c(=O)n2-c2ccccc2)c2ccccc21	ATXN2 expr inh inconclusive, GLP-1R inv ag 2µM, HepG2 tox 16µM, S2 tox inconclusive
NC(=O)[C@H]1O[C@@H](O)[C@H](O)[C@@H](O)[C@@H]1O	none (no result: ATXN2 expr inh, GLP-1R inv ag, HepG2 tox, TGFb inhibitor, S2 tox)
Cc1nn(Cc2ccc(Cl)cc2Cl)c(C)c1NC(=O)c1ccc(COc2cc(Cl)ccc2Cl)o1	GLP-1R inv ag inconclusive
Cc1nn(Cc2c(F)c(F)c(F)c(F)c2F)c(C)c1NC(=O)c1ccc(COc2ccc(Cl)cc2Cl)o1	ATXN2 expr inh 20µM, GLP-1R inv ag 5.01µM, TGFb inhibitor inconclusive
CN(CC(=O)Nc1ccccc1)CC(=O)Nc1ccccc1Cl	GLP-1R inv ag inconclusive
Cc1ccccc1NC(=O)Cc1nc(COC(=O)c2ccc(NC(N)=O)cc2)cs1	none
C[C@H](OC(=O)N1CCN(C(c2ccccc2)c2ccccc2)CC1)[C@@H]1O[C@@]2(C)CCC[C@H]1O2	GLP-1R inv ag 10µM
Cc1ccc(C)c(Sc2ccc(NC(=O)CCN3C(=O)NC4(CCCC4)C3=O)cc2)c1	ATXN2 expr inh inconclusive, GLP-1R inv ag inconclusive, HepG2 tox 15.8µM, TGFb inhibitor inconclusive, S2 tox inconclusive
O=C(CCCCn1c(=O)c2ccccc2n(CC(=O)Nc2ccc(F)cc2F)c1=O)NCc1ccccc1Cl	none
Cn1c(SCC2CCCO2)nnc1C1CCN(Cc2ccc(-c3cccc(Cl)c3)o2)CC1 (stereo not given)	none (no result: ATXN2 expr inh, GLP-1R inv ag, HepG2 tox, TGFb inhibitor, GLP1R ag)
COc1ccc(C(=O)c2ccc(Br)cc2)c2ccccc12	GLP-1R inv ag inconclusive, S2 tox inconclusive (no result: ATXN2 expr inh)
O=[N+]([O-])c1ccc(NC(=S)NCCc2ccc(F)cc2)cc1	ATXN2 expr inh inconclusive, GLP-1R inv ag 11.2µM, HepG2 tox 12.6µM, TGFb inhibitor inconclusive, S2 tox inconclusive
CN(C)c1ccc(/C=C2\C=Cc3ccccc32)c(Cl)c1	none (no result: ATXN2 expr inh, GLP-1R inv ag, S2 tox, GLP1R ag)
Cc1onc(-c2ccccc2Cl)c1C(=O)Nc1nc2c(s1)CCCC2	GLP-1R inv ag 10µM
COc1ccc(CCC(=O)N2c3ccccc3N=C(c3ccc(C(F)(F)F)cc3)C2C(=O)NC(C)(C)C)cc1 (stereo not given)	GLP-1R inv ag 4.5µM (no result: ATXN2 expr inh, HepG2 tox, TGFb inhibitor, S2 tox, GLP1R ag)
Cc1ccc(/C=C2\C(=O)ON=C2c2ccccc2)o1	none
